In PubChem BioAssay AID1159580 (chemical genetic matrix, 2015):
Out of some 5,500 compounds screened, about 2,000 (36%) were called active. Roughly 18% stayed inconclusive and do not appear here. Rule as the data show it: active = normalized growth mostly below about 0.91 (no sharp cut-off); inconclusive = no clear call, values can overlap the other calls; inactive = mostly above about 0.92. Some of the results follow.

Assay: chemical genetic growth profiling, strain panel (AID 1159580);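 also: tested at 20 µM; growth read once vehicle control cultures reached saturation at 30 °C; 1 = growth at the plate median or of vehicle wells; lower values mean less growth of the strain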
Settings: growth OD

Measured: normalized growth

C=C(C)C1CCC(C)(O)C2CC3OC3(C)C2C1 (stereo unspecified)
inactive: S. cerevisiae deletion strains, locus YAL013W, strain DEP1, hits give low values 1.01 | S. cerevisiae deletion strains, locus YBR021W, strain FUR4, hits give low values 1.02 | S. cerevisiae deletion strains, locus YBR229C, strain ROT2, hits give low values 1.01 | S. cerevisiae deletion strains, locus YCL029C, strain bik1, hits give low values 1.02 | S. cerevisiae deletion strains, locus YDL035C, strain GPR1, hits give low values 1.01 | S. cerevisiae deletion strains, locus YDL074C, strain BRE1, hits give low values 0.99 | S. cerevisiae deletion strains, locus YDL101C, strain DUN1, hits give low values 0.999 | S. cerevisiae deletion strains, locus YDL134C, strain PPH21, hits give low values 1 | S. cerevisiae deletion strains, locus YDL185W, strain tfp1, hits give low values 1.01 | S. cerevisiae deletion strains, locus YDL192W, strain arf1, hits give low values 1.02 | S. cerevisiae deletion strains, locus YDR101C, strain arx1, hits give low values 1 | S. cerevisiae deletion strains, locus YDR150W, strain NUM1, hits give low values 1.02 | S. cerevisiae deletion strains, locus YDR162C, strain NBP2, hits give low values 0.995 | S. cerevisiae deletion strains, locus YDR318W, strain mcm21, hits give low values 1.02 | S. cerevisiae deletion strains, locus YDR388W, hits give low values 1.01 | S. cerevisiae deletion strains, locus YDR502C, strain sam2, hits give low values 1.01 | S. cerevisiae deletion strains, locus YEL061C, strain CIN8, hits give low values 1 | S. cerevisiae deletion strains, locus YER110C, hits give low values 1.01 | S. cerevisiae deletion strains, locus YER155C, strain BEM2, hits give low values 0.999 | S. cerevisiae deletion strains, locus YER167W, strain BCK2, hits give low values 1.01 | S. cerevisiae deletion strains, locus YGL078C, strain dbp3, hits give low values 1.01 | S. cerevisiae deletion strains, locus YGL086W, strain mad1, hits give low values 1.02 | S. cerevisiae deletion strains, locus YGL248W, strain PDE1, hits give low values 1 | S. cerevisiae deletion strains, locus YGR078C, strain PAC10, hits give low values 0.995 | S. cerevisiae deletion strains, locus YGR135W, strain pre9, hits give low values 1 | S. cerevisiae deletion strains, locus YGR229C, strain SMI1, hits give low values 1.03 | S. cerevisiae deletion strains, locus YGR252W, strain gcn5, hits give low values 1.01 | S. cerevisiae deletion strains, locus YHR030C, strain SLT2, hits give low values 1 | S. cerevisiae deletion strains, locus YHR079C, strain IRE1 (second series), hits give low values 1.01 | S. cerevisiae deletion strains, locus YHR094C, strain hxt1, hits give low values 1.01 | S. cerevisiae deletion strains, locus YHR129C, strain ARP1, hits give low values 1 | S. cerevisiae deletion strains, locus YHR200W, strain rpn10, hits give low values 1.01 | S. cerevisiae deletion strains, locus YIL066C, strain RNR3, hits give low values 1.01 | S. cerevisiae deletion strains, locus YIL073C, strain SPO22, hits give low values 1.07 | S. cerevisiae deletion strains, locus YIL125W, strain kgd1, hits give low values 1.01 | S. cerevisiae deletion strains, locus YIR030C, strain dcg1, hits give low values 1 | S. cerevisiae deletion strains, locus YJL095W, strain BCK1, hits give low values 0.978 | S. cerevisiae deletion strains, locus YJL134W, strain LCB3, hits give low values 1.01 | S. cerevisiae deletion strains, locus YJL168C, strain set2, hits give low values 1 | S. cerevisiae deletion strains, locus YJL187C, strain SWE1 (second series), hits give low values 1.01 | S. cerevisiae deletion strains, locus YJR043C, strain POL32, hits give low values 1.03 | S. cerevisiae deletion strains, locus YJR075W, strain HOC1, hits give low values 1.06 | S. cerevisiae deletion strains, locus YKL009W, strain mrt4, hits give low values 1.02 | S. cerevisiae deletion strains, locus YKL068W, hits give low values 1.01 | S. cerevisiae deletion strains, locus YKL085W, strain MDH1 (second series), hits give low values 1 | S. cerevisiae deletion strains, locus YKL085W, strain MDH1, hits give low values 1 | S. cerevisiae deletion strains, locus YKL190W, strain CNB1, hits give low values 1 | S. cerevisiae deletion strains, locus YKR001C, strain vps1, hits give low values 1.02 | S. cerevisiae deletion strains, locus YLR039C, strain RIC1, hits give low values 0.992 | S. cerevisiae deletion strains, locus YLR058C, strain SHM2, hits give low values 1.01 | S. cerevisiae deletion strains, locus YLR102C, strain apc9, hits give low values 1.01 | S. cerevisiae deletion strains, locus YLR262C, strain YPT6, hits give low values 0.999 | S. cerevisiae deletion strains, locus YLR268W, strain sec22, hits give low values 1.01 | S. cerevisiae deletion strains, locus YLR330W, strain CHS5, hits give low values 1 | S. cerevisiae deletion strains, locus YLR342W, strain FKS1 (second series), hits give low values 1.04 | S. cerevisiae deletion strains, locus YLR371W, strain rom2, hits give low values 1.01 | S. cerevisiae deletion strains, locus YLR418C, strain cdc73, hits give low values 0.992 | S. cerevisiae deletion strains, locus YML016C, strain PPZ1, hits give low values 0.995 | S. cerevisiae deletion strains, locus YML032C, strain rad52, hits give low values 1.02 | S. cerevisiae deletion strains, locus YML124C, strain tub3, hits give low values 1.01 | S. cerevisiae deletion strains, locus YMR078C, strain ctf18, hits give low values 1.01 | S. cerevisiae deletion strains, locus YMR223W, strain ubp8, hits give low values 1.01 | S. cerevisiae deletion strains, locus YMR263W, strain SAP30, hits give low values 1 | S. cerevisiae deletion strains, locus YMR307W, strain GAS1, hits give low values 1.03 | S. cerevisiae deletion strains, locus YNL067W, strain RPL9B, hits give low values 1.02 | S. cerevisiae deletion strains, locus YNL128W, strain TEP1, hits give low values 0.99 | S. cerevisiae deletion strains, locus YNL153C, strain GIM3, hits give low values 1 | S. cerevisiae deletion strains, locus YNL233W, strain BNI4, hits give low values 0.998 | S. cerevisiae deletion strains, locus YNL250W, strain rad50, hits give low values 1.02 | S. cerevisiae deletion strains, locus YNL271C, strain bni1, hits give low values 1.01 | S. cerevisiae deletion strains, locus YNL298W, strain CLA4, hits give low values 1.01 | S. cerevisiae deletion strains, locus YNL307C, strain MCK1, hits give low values 1.02 | S. cerevisiae deletion strains, locus YNL322C, strain KRE1, hits give low values 1.01 | S. cerevisiae deletion strains, locus YNR052C, strain pop2, hits give low values 1.02 | S. cerevisiae deletion strains, locus YOL006C, strain TOP1, hits give low values 0.996 | S. cerevisiae deletion strains, locus YOL012C, strain htz1 0.919 | S. cerevisiae deletion strains, locus YOL147C, strain pex11, hits give low values 1.01 | S. cerevisiae deletion strains, locus YOR061W, strain CKA2, hits give low values 1 | S. cerevisiae deletion strains, locus YOR069W, strain VPS5, hits give low values 1.01 | S. cerevisiae deletion strains, locus YOR136W, strain idh2, hits give low values 1.03 | S. cerevisiae deletion strains, locus YOR144C, strain elg1, hits give low values 1.01 | S. cerevisiae deletion strains, locus YOR184W, strain ser1, hits give low values 1.03 | S. cerevisiae deletion strains, locus YOR316C, strain cot1, hits give low values 1.01 | S. cerevisiae deletion strains, locus YPL055C, strain LGE1, hits give low values 1 | S. cerevisiae deletion strains, locus YPL241C, strain CIN2, hits give low values 1 | S. cerevisiae deletion strains, locus YPR119W, strain clb2, hits give low values 1.01 | S. cerevisiae deletion strains, locus YPR141C, strain kar3, hits give low values 1.01 | S. cerevisiae deletion strains, locus YPR163C, strain tif3, hits give low values 1.02 | S. cerevisiae deletion strains, locus YPR167C, strain met16, hits give low values 1.01 | S. cerevisiae deletion strains, strain wtn01, hits give low values 1 | S. cerevisiae strains, strain wild type, hits give low values 1.04
